This is part of a sample that, as a whole, favours compounds with a hit. Of some 83,000 tested, about 20% had one in any assay.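 The test compound was applied at a single concentration to cells in 96-well plates for 48 hours, and percent growth was recorded.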 Unmarked numbers belong to inactive results. Active and inactive are the calls of the source. Rule for the calls: active = growth percent below 10; inactive = the rest.
System: HT29 colon
Assay: NCI-60 one-dose screen, 48 h (100 = growth as untreated, 0 = no growth, -100 = all killed)
Conditions: 10 µM unless noted

Row | SMILES | growth
1 | Fc1ccc(-c2cc3nc(C(Cl)Cl)nc(-c4ccccc4)n3n2)cc1 | -41.4% (active)
2 | O=C(c1ccc(Cl)cc1)C1[C@H](c2ccc(Cl)cc2)[C@@H](c2ccccc2)NC12C(=O)Nc1ccc(Br)cc12 (stereo partly specified) | 0.232% (active)
3 | COc1ccccc1C(=O)CSc1nc(Nc2ccc(S(N)(=O)=O)cc2)c2ccccc2n1 | 102%
4 | CC(C)(C)Nc1nc2c(OCCc3ccccc3)cccn2c1-c1ccccc1Cl | -47.3% (active)
5 | CNC(=O)c1cc(-c2ccc(NC(=O)Nc3ccc(N4CCOCC4)c(C(F)(F)F)c3)cc2)nc2cccnc12 | 54.9%
6 | CS(=O)(=O)c1ccc(-n2cc(/C=C/C(=O)c3ccc(NC(=O)CO[N+](=O)[O-])cc3)c(-c3ccc(Cl)cc3)n2)cc1 | 108%
7 | Cc1[nH]nc2ncc(C#Cc3cncc(C(=O)Nc4ccc(CN5CCN(C)CC5)c(C(F)(F)F)c4)c3)cc12 | 9.72% (active)
8 | CCN1C(=S)N(CC)C2C1N=C(SC)N2/N=C/C=C/c1ccccc1[N+](=O)[O-] (stereo unspecified) | 93.5%
9 | C/C(=C(/c1ccc(Cl)cc1)c1ccc(OCCN)cc1)c1ccc(C)cc1 | 111%
10 | O=[N+]([O-])c1ccc(O)c2ncccc12 | 20%
11 | Cc1cc(=O)oc2cc(OCCCOc3ccc(/C=C/C(=O)Nc4ccc(Cl)cc4)cc3)ccc12 | 98.1%
12 | Cc1ccc(-c2nc(C(Cl)Cl)nc3cc(-c4ccccc4)nn23)cc1 | -43.7% (active)
13 | Nc1cc(-c2c[nH]c3ccc(F)cc23)nc2cc(-c3c[nH]c4ccc(F)cc34)nn12 | -60.9% (active)
14 | COc1cccc(N2CCN(c3ncnc4c3[nH]c3ccc(F)cc34)C[C@@H]2C)c1 | 5.69% (active)
15 | Cc1ccc(/C=C/c2nn3c(-c4ccco4)nnc3s2)cc1C | 109%
16 | CCN1C(=S)N(CC)C2C1NN=C1SC(c3ccccc3)=CC(=O)N12 (stereo unspecified) | 106%
17 | CC(C)NC(=O)c1cc(-c2ccc(NC(=O)Nc3ccc(N4CCOCC4)c(C(F)(F)F)c3)cc2)nc2cccnc12 | 60.8%
18 | Cn1cc(-c2cc(N)n3nc(-c4cn(C)c5ccc(Cl)cc45)cc3n2)c2cc(Cl)ccc21 | -16.5% (active)
19 | NS(=O)(=O)c1cccc(Nc2nc(SCC(=O)c3ccc(Cl)cc3)nc3ccccc23)c1 | 88.4%

Row | SMILES | growth
20 | Cc1sc2c(c1C)c(=O)nc1c(-c3nc(-c4ccc(F)cc4)no3)n[nH]n12 | 110%
21 | CN1C(=O)N(c2ccccc2)C2N=C(N/N=C/c3ccccc3)SC21 (stereo unspecified) | 3.18% (active)
22 | O=C1C2=C(C(=O)c3c(O)cccc31)C(c1ccco1)c1sc(=O)[nH]c1S2 (stereo unspecified) | 12.5%
23 | N[C@@H](Cc1cn(-c2c3ccccc3nc3ccccc23)nn1)C(=O)O | 107%
24 | Cc1sc2nc(NCc3ccccc3Cl)[nH]c(=O)c2c1C | 103%
25 | COc1ccccc1/C=C/C=N/NC1=NC2C(S1)N(C)C(=O)N2C (stereo unspecified) | 6.54% (active)
26 | CC(=O)Nc1cc(F)cc(-c2ccc3[nH]cc(-c4ccccc4)c3n2)c1 | -49.6% (active)
27 | O=C(CSc1nc2sc3c(c2c(=O)n1-c1ccc(Cl)cc1)CCCC3)N/N=C/c1ccc(F)cc1 | 60.6%
28 | Cc1ccccc1NC(=O)/C=C/c1ccc(OCCOc2ccc3c(C)cc(=O)oc3c2)cc1 | 96.7%
29 | CCN(CC)c1ccc(C=O)c(OCc2cn(CC(=O)Nc3ccc(Cl)cc3)nn2)c1 | 73.2%
30 | CC(C)(C)OC(=O)N1C(=O)c2c(c3c4ccccc4[nH]c3c3ccc4ccccc4c23)C1=O | 51.6%
31 | O=C(CSc1nc2sc3c(c2c(=O)n1-c1ccc(Cl)cc1)CCCC3)NNC(=O)Nc1cccc(C(F)(F)F)c1 | 26.2%
32 | CC(=O)Oc1ccccc1C(=O)Nc1cc(C(C)C)ccc1C | 91.5%
33 | N#Cc1c(-c2ccc(Cl)cc2)nc(SCc2ccc(F)cc2)nc1N1CCNCC1 | -51.8% (active)
34 | COc1ccc(NC(=O)c2sc3nc(-c4cnccn4)cc(-c4cccs4)c3c2N)cc1 | 20.8%
35 | CNC(=O)c1cc(-c2ccc(NC(=O)Nc3ccc(N4CCN(C)CC4)c(C(F)(F)F)c3)cc2)nc2cccnc12 | -89.3% (active)
36 | O=C(CSc1nccc(=O)[nH]1)Nc1ccc(-c2nc3ccccc3[nH]2)cc1 | 109%
37 | O=C1c2c(c3c4cccnc4[nH]c3c3ccc4ccccc4c23)C(=O)N1CCO | 75.6%
38 | CN1CCN(Cc2ccc(NC(=O)c3cncc(C#Cc4cnc5ccc(N6CCSCC6)nn45)c3)cc2C(F)(F)F)CC1 | -50.1% (active)

System: SNB-75 CNS
Assay: as above
Conditions: 10 µM unless noted

Row | SMILES | growth
39 | Fc1ccc(-c2cc3nc(C(Cl)Cl)nc(-c4ccccc4)n3n2)cc1 | -30% (active)
40 | O=C(c1ccc(Cl)cc1)C1[C@H](c2ccc(Cl)cc2)[C@@H](c2ccccc2)NC12C(=O)Nc1ccc(Br)cc12 (stereo partly specified) | 43.9%
41 | COc1ccccc1C(=O)CSc1nc(Nc2ccc(S(N)(=O)=O)cc2)c2ccccc2n1 | 106%
42 | CC(C)(C)Nc1nc2c(OCCc3ccccc3)cccn2c1-c1ccccc1Cl | 34.5%
43 | CNC(=O)c1cc(-c2ccc(NC(=O)Nc3ccc(N4CCOCC4)c(C(F)(F)F)c3)cc2)nc2cccnc12 | 67.6%
44 | CS(=O)(=O)c1ccc(-n2cc(/C=C/C(=O)c3ccc(NC(=O)CO[N+](=O)[O-])cc3)c(-c3ccc(Cl)cc3)n2)cc1 | 111%
45 | Cc1[nH]nc2ncc(C#Cc3cncc(C(=O)Nc4ccc(CN5CCN(C)CC5)c(C(F)(F)F)c4)c3)cc12 | -6.21% (active)
46 | CCN1C(=S)N(CC)C2C1N=C(SC)N2/N=C/C=C/c1ccccc1[N+](=O)[O-] (stereo unspecified) | 82.2%
47 | C/C(=C(/c1ccc(Cl)cc1)c1ccc(OCCN)cc1)c1ccc(C)cc1 | 94.6%
48 | O=[N+]([O-])c1ccc(O)c2ncccc12 | 48.5%
49 | Cc1cc(=O)oc2cc(OCCCOc3ccc(/C=C/C(=O)Nc4ccc(Cl)cc4)cc3)ccc12 | 73.3%
50 | Cc1ccc(-c2nc(C(Cl)Cl)nc3cc(-c4ccccc4)nn23)cc1 | -3.07% (active)
51 | Nc1cc(-c2c[nH]c3ccc(F)cc23)nc2cc(-c3c[nH]c4ccc(F)cc34)nn12 | 79%
52 | COc1cccc(N2CCN(c3ncnc4c3[nH]c3ccc(F)cc34)C[C@@H]2C)c1 | -59% (active)
53 | Cc1ccc(/C=C/c2nn3c(-c4ccco4)nnc3s2)cc1C | 96.5%
54 | CCN1C(=S)N(CC)C2C1NN=C1SC(c3ccccc3)=CC(=O)N12 (stereo unspecified) | 129%
55 | CC(C)NC(=O)c1cc(-c2ccc(NC(=O)Nc3ccc(N4CCOCC4)c(C(F)(F)F)c3)cc2)nc2cccnc12 | 82.6%
56 | Cn1cc(-c2cc(N)n3nc(-c4cn(C)c5ccc(Cl)cc45)cc3n2)c2cc(Cl)ccc21 | 83.2%
57 | NS(=O)(=O)c1cccc(Nc2nc(SCC(=O)c3ccc(Cl)cc3)nc3ccccc23)c1 | 33.6%

Row | SMILES | growth
58 | Cc1sc2c(c1C)c(=O)nc1c(-c3nc(-c4ccc(F)cc4)no3)n[nH]n12 | 85.7%
59 | CN1C(=O)N(c2ccccc2)C2N=C(N/N=C/c3ccccc3)SC21 (stereo unspecified) | -13.5% (active)
60 | O=C1C2=C(C(=O)c3c(O)cccc31)C(c1ccco1)c1sc(=O)[nH]c1S2 (stereo unspecified) | 32.4%
61 | N[C@@H](Cc1cn(-c2c3ccccc3nc3ccccc23)nn1)C(=O)O | 96.7%
62 | Cc1sc2nc(NCc3ccccc3Cl)[nH]c(=O)c2c1C | 82.8%
63 | COc1ccccc1/C=C/C=N/NC1=NC2C(S1)N(C)C(=O)N2C (stereo unspecified) | 18.5%
64 | CC(=O)Nc1cc(F)cc(-c2ccc3[nH]cc(-c4ccccc4)c3n2)c1 | 111%
65 | O=C(CSc1nc2sc3c(c2c(=O)n1-c1ccc(Cl)cc1)CCCC3)N/N=C/c1ccc(F)cc1 | 107%
66 | Cc1ccccc1NC(=O)/C=C/c1ccc(OCCOc2ccc3c(C)cc(=O)oc3c2)cc1 | 84.1%
67 | CCN(CC)c1ccc(C=O)c(OCc2cn(CC(=O)Nc3ccc(Cl)cc3)nn2)c1 | 103%
68 | CC(C)(C)OC(=O)N1C(=O)c2c(c3c4ccccc4[nH]c3c3ccc4ccccc4c23)C1=O | 79.5%
69 | O=C(CSc1nc2sc3c(c2c(=O)n1-c1ccc(Cl)cc1)CCCC3)NNC(=O)Nc1cccc(C(F)(F)F)c1 | 36.3%
70 | CC(=O)Oc1ccccc1C(=O)Nc1cc(C(C)C)ccc1C | 26.1%
71 | N#Cc1c(-c2ccc(Cl)cc2)nc(SCc2ccc(F)cc2)nc1N1CCNCC1 | 65.3%
72 | COc1ccc(NC(=O)c2sc3nc(-c4cnccn4)cc(-c4cccs4)c3c2N)cc1 | 67.1%
73 | CNC(=O)c1cc(-c2ccc(NC(=O)Nc3ccc(N4CCN(C)CC4)c(C(F)(F)F)c3)cc2)nc2cccnc12 | -83.1% (active)
74 | O=C(CSc1nccc(=O)[nH]1)Nc1ccc(-c2nc3ccccc3[nH]2)cc1 | 122%
75 | O=C1c2c(c3c4cccnc4[nH]c3c3ccc4ccccc4c23)C(=O)N1CCO | 118%
76 | CN1CCN(Cc2ccc(NC(=O)c3cncc(C#Cc4cnc5ccc(N6CCSCC6)nn45)c3)cc2C(F)(F)F)CC1 | -67.4% (active)

— PubChem BioAssay (NCI)
